# The supplement of paper PMC7366291
# Structures can show the parent of a compound that is named as a salt. ± gives the standard deviation of the averaged measurements.
# Test system: Danio rerio Tg(wt1b:EGFP) embryo, pronephros
# Assay: glomerular width (mean of left and right), fold change vs DMSO control; higher = wider glomerulus
# Settings: 25 µM; exposure: 24-48 hpf
# How it was run: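 Dechorionated Tg(wt1b:EGFP) zebrafish embryos were kept from 24 to 48 hpf at 28.5°C in HEPES-buffered E3 containing 0.003% PTU, 0.5% DMSO and 25 μM compound. The pronephroi were then imaged from the dorsal side in agarose-filled 96-well plates at 470 nm with 10 z-slices, and 16 reference points were placed by hand on maximum projections in Fiji so that a macro could calculate distances and angles. Values lying more than 2 SD from the mean of a feature were discarded. Every feature is given as a fold change against the mean of DMSO-treated embryos from the same day.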
row,Compound,glomerular width
1,Cc1cccc(C)c1NC(=O)CN1CCN(CCCC(c2ccc(F)cc2)c2ccc(F)cc2)CC1 [Lidoflazine],0.667 ± 0.014
2,O=C(N/N=C/c1ccc([N+](=O)[O-])o1)c1ccc(O)cc1 [Nifuroxazide],1.02 ± 0.041
3,COc1cc(OC)c(C(=O)CCCN2CCCC2)c(OC)c1 [Buflomedil hydrochloride],1.08 ± 0.06
4,CC(C)(C)C(=O)OCOC(=O)[C@@H]1N2C(=O)[C@@H](NC(=O)[C@H](N)c3ccccc3)[C@H]2SC1(C)C [Pivampicillin],1 ± 0.011
5,N[C@@H](C(=O)N[C@@H]1C(=O)N2C(C(=O)O)=C(Cl)CC[C@H]12)c1ccccc1 [Loracarbef],1.08 ± 0.011
6,CC[N+](CC)(CC)CCC(O)(c1ccccc1)C1CCCCC1 (centres undefined) [Tridihexethyl chloride],0.925 ± 0.012
7,C#CCN(C)CCCOc1ccc(Cl)cc1Cl [Clorgyline hydrochloride],1.05 ± 0.029
8,CC[N+](C)(C)c1cccc(O)c1 [Edrophonium chloride],1.03 ± 0.026
9,NC(CO)C(=O)NNCc1ccc(O)c(O)c1O (centres undefined) [Benserazide hydrochloride],1.01 ± 0.071
10,O=C(OCC(O)CO)c1ccccc1Nc1ccnc2cc(Cl)ccc12 (centres undefined) [Glafenine hydrochloride],1.02 ± 0.04
11,COc1ccccc1OCC(O)COC(N)=O (centres undefined) [Methocarbamol],1.05 ± 0.03
12,OCCN1C[C@H](O)[C@@H](O)[C@H](O)[C@H]1CO [Miglitol],0.995 ± 0.011
13,OC(CCCN1CCCCC1)(c1ccccc1)c1ccccc1 [Diphenidol hydrochloride],1.1 ± 0.11
14,CCCN(CCC)C(=O)C(CCC(=O)O)NC(=O)c1ccccc1 (centres undefined) [Proglumide],1.07 ± 0.049
